Results published in the supplement of paper PMC3724861.
Only a selection was taken, and hits are over-represented in it overall. The true hit rate is not given. A number with no mark means an inactive call.

System: T1, Caupolican (Caup) homeodomain DNA-binding domain
T1 sequence: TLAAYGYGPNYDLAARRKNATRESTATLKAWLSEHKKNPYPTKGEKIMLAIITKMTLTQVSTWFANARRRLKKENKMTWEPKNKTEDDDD
Experiment: PBM E-score (8-mer, recovered from the published 9-mer minima) (E-score (dimensionless, -0.5 to 0.5)); Drosophila protein; higher = stronger relative binding preference, active = 0.31 or more
How it was run: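 Caup's homeodomain DNA-binding domain (residues 214-303) was made by in vitro transcription and translation and applied at 100 nM to custom-designed protein binding microarrays. Each value is an enrichment score that gives relative binding preference for a short DNA word, with higher meaning stronger. The 8-mer values were recovered from published 9-mer scores, each of which was the minimum of its two constituent 8-mer scores. A cutoff of 0.31 marks candidate sites.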

Sequence	PBM E-score
ACAACAGC	0.214
ATGTGTCA	0.297
CTGTACGA	0.203
CAGTGTAC	0.207
CGGGACAA	0.0647
AAGTACAT	0.402 (active)
CTTGTTCC	≥ 0.337 (active)
GCGCCGAC	-0.199
CCGAGGGC	-0.267
AACACAAT	≥ 0.319 (active)
ATGAACAG	0.22
CCGAGAAC	-0.0456
AATCGAGC	0.0234
CACAAGTG	0.111
GACATAAA	0.288
AACATCTG	0.22
TACAGAGA	0.12
AATTACAT	0.385 (active)
ACATGATA	0.413 (active)
AACGGGCC	-0.162
AACATGGT	0.37 (active)
CCCCTGAG	-0.149
AAGTTTGC	0.0221

Sequence	PBM E-score
GTGTCACA	0.29
AATACATG	0.424 (active)
GTAGTAGA	0.0981
AAAGTTGT	0.17
CTTGCTGC	-0.0454
CGCATGAC	-0.0417
GATGTAGC	0.166
AGATACGC	-0.121
ATGTATAC	0.356 (active)
AACATGCA	0.392 (active)
CGATCATC	0.0443
CAAGCCCC	-0.174
CTTGTAGA	0.248
AAAACCGG	-0.0173
CTAACGAG	0.0026
CGGTTCAA	-0.15
CTACATCC	0.189
ACGTGTAA	≥ 0.394 (active)
CAATTACG	0.0582
CGAATTGC	-0.0371
CCCATAAC	0.0433
ATGGCCCC	-0.175
AGCACATC	0.0585

Sequence	PBM E-score
AGGTAGAA	0.0148
GTTCATGA	0.115
CTGATTAA	0.162
AATAGAGA	0.041
ATCGCACC	-0.0473
CTGAAATA	0.0494
CAAGCTGA	0.031
GTGATGAA	0.0845
CGCTCAGC	-0.138
CAATGCTG	-0.0134
AGAACAAC	0.229
GATGGCGA	-0.0291
GGCTATAC	-0.0714
GATCGGCA	-0.0784
ATAACTTG	0.197
AACAAGGT	0.293
GGTGTCAA	0.197
TGTAACAA	0.405 (active)
GGGAGTAA	0.0271
ACTTACAT	0.339 (active)
CTACTCTC	-0.105
CTTACAAA	0.181
CCCTAGGG	-0.253

Sequence	PBM E-score
CCGCATCC	-0.16
AACAAGCC	0.176
ACGTCGAG	-0.0187
CCAAGTAA	0.0669
GACCGCAC	-0.162
AAGTTGAC	0.0758
CTTGGGTA	-0.0204
AAGTCAAA	0.0275
GCGTAACA	0.221
GCTCCACC	-0.174
CGATATTC	-0.0778
TAACAAAA	0.119
GTTAGTGA	0.152
AAATATGC	0.00511
AATGTTTC	0.143
AACACGAC	0.321 (active)
GTCATGTA	0.43 (active)
ACGTATCG	0.15
ATGAACAT	0.326 (active)
CAGACGCC	-0.147
GTGTTGTA	0.395 (active)
ACTACACT	0.242
ATATGTGC	0.118

Sequence	PBM E-score
GCTTGTCA	0.352 (active)
GTTGTTTA	0.343 (active)
GTCATGAA	0.0353
CGGCCTAC	-0.0509
AAACACGT	0.312 (active)
CTTAACAA	0.228
CTACATTA	0.199
CATGACAG	0.151
ATCATAAT	0.167
ATGTTAGC	0.314 (active)
CACATGAC	0.242
AGGGTATC	-0.045
CTCGTGAC	-0.0131
AGTTAAGC	0.0239
CAGTGTAA	0.218
AATGTAAC	0.295
CAATGACA	0.293
AAACACGA	≥ 0.351 (active)
GACATAGA	0.187
TGAGGCAA	-0.0847
AGAGCCTA	-0.0924
ACCCCTCA	-0.091
